The experiment deals with T1, Aspartate--tRNA(Asp/Asn) ligase (Mycobacterium tuberculosis (strain ATCC 25618 / H37Rv)) (UniProt P9WFW3).
T1 sequence (whole entry): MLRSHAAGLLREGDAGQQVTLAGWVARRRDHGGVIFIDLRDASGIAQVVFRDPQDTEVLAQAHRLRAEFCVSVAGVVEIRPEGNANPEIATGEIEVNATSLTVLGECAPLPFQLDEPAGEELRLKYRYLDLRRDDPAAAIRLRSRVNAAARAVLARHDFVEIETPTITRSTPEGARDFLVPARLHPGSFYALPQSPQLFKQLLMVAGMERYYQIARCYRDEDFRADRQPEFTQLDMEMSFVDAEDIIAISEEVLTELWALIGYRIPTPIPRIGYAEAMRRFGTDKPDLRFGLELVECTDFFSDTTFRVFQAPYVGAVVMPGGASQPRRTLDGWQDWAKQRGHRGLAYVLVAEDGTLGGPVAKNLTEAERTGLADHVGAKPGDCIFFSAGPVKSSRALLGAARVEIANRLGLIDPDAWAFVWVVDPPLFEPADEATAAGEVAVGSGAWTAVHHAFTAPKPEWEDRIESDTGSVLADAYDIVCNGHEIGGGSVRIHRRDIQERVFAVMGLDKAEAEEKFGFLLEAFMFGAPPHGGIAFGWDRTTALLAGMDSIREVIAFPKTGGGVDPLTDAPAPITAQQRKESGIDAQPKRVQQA
The experiment in a line: Assay for Asp RNA synthetase-1 from Mycobacterium tuberculosis. It is filed as functional. Further details: scale not given: in the data most compounds retested in dose-response had high values. The following applies: 30 µM.
Consider `c1cnn(CC2CCCCN2Cc2cn3ccsc3n2)c1` (stereo not given), for which the Percent Effect is 1.03%.
For the molecule `Cn1ncc2c1NC(=O)CC2c1ccccc1Cl` (stereo not given), the Percent Effect stood at 1.14%.
`N#Cc1c(F)cccc1N1CCC(NS(=O)(=O)c2cccs2)CC1`: the Percent Effect amounted to 10.6%.
Regarding `Cc1cc(C)n(C2CCCN(C(=O)c3c(C)c(C)n[nH]c3=O)C2)n1` (stereo not given), the Percent Effect was -2.4%.
`CN1CCC(c2ncc3c(n2)CCN(C(=O)CC2C=CCC2)C3)CC1` (stereo not given): the Percent Effect was determined as 0.956%.
With `O=C(c1cnoc1)N1CCC[C@]2(C[C@@H](OCc3ccccn3)CO2)C1`, the Percent Effect is -4.58%.
In the case of `CS(=O)(=O)CCSc1cccc(C#N)c1` it was 0.641%; in that of `Cc1cnc(C(=O)N2C[C@@H]3CN(CC4CCCC4)CCO[C@@H]3C2)cn1`, -4.04%; in that of `Cc1nccc(-c2cccc(NCC(=O)N3CCNC3=O)c2)n1`, 2.42%.
The same measure for `O=C(Cc1c[nH]c2ccccc12)N1CCC(Nc2cccnn2)CC1`: 1.83%; for `Fc1ccc(CN2CCC(c3nccnc3-n3ccnc3)CC2)cc1`: -5.52%; for `CC(C)c1cc(NC(=O)CN2CCc3cncnc3C2)on1`: 2.37%.
For `CNS(=O)(=O)Cc1ccc(CNC(=O)Nc2cn[nH]c2)cc1`, the Percent Effect was -0.228%.
The same measure for `Cc1cc(CC(=O)N2CCCC2c2nc(C(C)C)no2)on1` (stereo not given): -3.79%.
As for `CCOCc1cccc(S(=O)(=O)N2CCSCC2)c1`, the Percent Effect is -3.43%.
On to `CC(=O)N1CCN(C(=O)c2cnn(-c3ccccc3Cl)c2)CC1`, for which the Percent Effect was 4.65%.
For `Cn1nc(C#N)c2c1CN(C(=O)c1cccnc1)CCC2`, the Percent Effect worked out at 7.3%.
Take `CC(OCC(F)(F)F)C(=O)Nc1ccc(-n2cncn2)nc1` (stereo not given): the Percent Effect was -0.432%.
In the case of `N#Cc1ccnc(N2CCN(Cc3cccc(F)c3)CC2)c1` it was -3.46%; in that of `Cn1cc(CN2CCn3c(CNC(=O)c4cccn4C)cnc3C2)cn1`, 12.8%.

Source of the values: ChEMBL document CHEMBL3988442, “University of Dundee, Small-Polar-MMV Screening Library” (2021).
